{
  "source": "the OligoGym collection",
  "data": [
    {"molecular_target": "DCPS", "assay": "pooled miR-30 sensor sort-seq; sequence = guide strand", "conditions": "shRNA", "values": [
      {"sequence": "TTCAATACTAGGAATAAGCCGG", "sensor-assay potency score (higher = more potent)": -0.221},
      {"sequence": "TTATACACCCACTGGATGCTGA", "sensor-assay potency score (higher = more potent)": -0.178},
      {"sequence": "TACCATTTCCAACTCCTGCCTC", "sensor-assay potency score (higher = more potent)": -0.586},
      {"sequence": "ATTCCTGTAGTCATCTCCCGTC", "sensor-assay potency score (higher = more potent)": -0.108},
      {"sequence": "TTACATCATTCAGTTGTCTTGG", "sensor-assay potency score (higher = more potent)": 0.191},
      {"sequence": "TAGTCATCTCCCGTCTCTCGGA", "sensor-assay potency score (higher = more potent)": -0.952},
      {"sequence": "TAGGAAAATGATTTTGTCCCGC", "sensor-assay potency score (higher = more potent)": -0.432},
      {"sequence": "TATTCCTGTAGTCATCTCCCGT", "sensor-assay potency score (higher = more potent)": -0.287},
      {"sequence": "TTCTGCAGTCTGAAGCCGGAGA", "sensor-assay potency score (higher = more potent)": -0.8},
      {"sequence": "TTTTAGAAAATTCACTTGGAGA", "sensor-assay potency score (higher = more potent)": -0.97},
      {"sequence": "TTGTCTTGGAGGGAACAAGTGA", "sensor-assay potency score (higher = more potent)": -0.588}
    ]},
    {"molecular_target": "DCST1", "assay": "pooled miR-30 sensor sort-seq; sequence = guide strand", "conditions": "shRNA", "values": [
      {"sequence": "TTCTTTGCCCTCTTGTGCCATT", "sensor-assay potency score (higher = more potent)": -1.23},
      {"sequence": "TTGTAGAGGAACAGGATCCGCT", "sensor-assay potency score (higher = more potent)": -0.486},
      {"sequence": "TCTTCGTAGATGTTCATGGGGT", "sensor-assay potency score (higher = more potent)": -0.405},
      {"sequence": "ATCGGTACTGCAGCTCTCCAGT", "sensor-assay potency score (higher = more potent)": -0.753},
      {"sequence": "TTCTTCGTAGATGTTCATGGGG", "sensor-assay potency score (higher = more potent)": 0.19},
      {"sequence": "TAACAGGCAGAGACACACTAAC", "sensor-assay potency score (higher = more potent)": -1.38},
      {"sequence": "TTGATCTGCAGCTCCACGGTGC", "sensor-assay potency score (higher = more potent)": -0.609},
      {"sequence": "TTTGCTACTCAGCAGGTCCTTG", "sensor-assay potency score (higher = more potent)": -0.773},
      {"sequence": "TTGGGTACTAGTAGGAGGCTGG", "sensor-assay potency score (higher = more potent)": 0.466},
      {"sequence": "TAGGTCATTGTAGAGGAACAGG", "sensor-assay potency score (higher = more potent)": -1.31},
      {"sequence": "TATCCCAGGACAAAGAGCCTGC", "sensor-assay potency score (higher = more potent)": -0.178},
      {"sequence": "TACAAGAACATAATCTTCTGTT", "sensor-assay potency score (higher = more potent)": 0.614}
    ]},
    {"molecular_target": "DCTN6", "assay": "pooled miR-30 sensor sort-seq; sequence = guide strand", "conditions": "shRNA", "values": [
      {"sequence": "TTAAGAGTACATAAACACTGTG", "sensor-assay potency score (higher = more potent)": -0.096},
      {"sequence": "TAGGTTTTGGTTCTGGATCTTC", "sensor-assay potency score (higher = more potent)": -0.00342},
      {"sequence": "TTTCTACACATACAACTGCTCC", "sensor-assay potency score (higher = more potent)": -0.672},
      {"sequence": "TAAGAGTACATAAACACTGTGG", "sensor-assay potency score (higher = more potent)": -0.0797},
      {"sequence": "TTTCATAGTCTTCTTTAGGTGG", "sensor-assay potency score (higher = more potent)": -0.245},
      {"sequence": "TTTCATCAAGAAATCCAGCTGT", "sensor-assay potency score (higher = more potent)": 0.825},
      {"sequence": "TAATTCTTGCTTTAGGGTGGAT", "sensor-assay potency score (higher = more potent)": -0.47},
      {"sequence": "TAGATCACCGTATTCTCAGGGA", "sensor-assay potency score (higher = more potent)": 0.157},
      {"sequence": "TTTAGGTTGCAACAAGCCCCAA", "sensor-assay potency score (higher = more potent)": -1.26},
      {"sequence": "TTAGGGTGGATCACTGTCCGAG", "sensor-assay potency score (higher = more potent)": -0.692},
      {"sequence": "TTTCACTTTCTACACATACAAC", "sensor-assay potency score (higher = more potent)": -1.58}
    ]},
    {"molecular_target": "DCX", "assay": "pooled miR-30 sensor sort-seq; sequence = guide strand", "conditions": "shRNA", "values": [
      {"sequence": "TTCTCTTATATGGACTGTCTAT", "sensor-assay potency score (higher = more potent)": -0.935},
      {"sequence": "TCTATCTTAAAACAGCTGCAGG", "sensor-assay potency score (higher = more potent)": -0.806},
      {"sequence": "TTGATCACAATGCTGTTCCTTA", "sensor-assay potency score (higher = more potent)": 0.503},
      {"sequence": "TAACATAGAATATAAACTGAGA", "sensor-assay potency score (higher = more potent)": -0.639},
      {"sequence": "TTCATTTAAATCAACTCCGATT", "sensor-assay potency score (higher = more potent)": -0.375},
      {"sequence": "ATTCTTGGTGTACTCCACCTTT", "sensor-assay potency score (higher = more potent)": -0.629}
    ]}
  ]
}
